Source: PubChem BioAssay AID651558 (National Center for Advancing Translational Sciences (NCATS), 2012)
Values joined by “and” are separate entries in the source; they are usually repeats but may differ in a detail not shown here. Equal entries are not always repeated. About 480 (40%) of roughly 1,200 compounds were called active. About 29% were inconclusive and are not listed. Calls come from the whole dose curve; as a rule, active = well fitted inhibition curve with a large enough effect; inconclusive = small, poorly fitted or top-dose-only effect; inactive = no such curve, though single readings can be large or run the other way. This is one part of the list. A call without a number means that no potency is given here.
Potency is the fitted concentration of half-maximal effect.

Test: qHTS Assay to Find Inhibitors of Chronic Active B-Cell Receptor Signaling: Hit Validation in Primary Screen; note: nearly all actives have a fitted effect of over 75% in size
Details: ABC-DLBCL IkB-luc/CBR ratio luminescence, 4 h; series mostly up to 46.1 µM
Procedure, shortened: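 TMD8 ABC-DLBCL cells carrying doxycycline-inducible IkBa-green luciferase fusion and free red luciferase, 0.5% FBS, dosed 46 uM–3 nM with doxycycline for 4 h at 37C. Green/red luminescence ratio normalized to basal and 10 uM MG-132.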
In the case of `CCN(CC)S(=O)(=O)c1ccc(N2CCOCC2)c(NC(=O)c2c3c(nc4ccccc24)CCC3)c1`, the Potency is reported as “inactive”.
In the case of `COc1ccc(S(=O)(=O)Nc2ccc3c(c2)n(C)c(=O)n3C)cc1F`, the Potency is reported as “inactive”.
For `Cc1c(C(=O)N/N=C/c2ccc(Cl)cc2)[nH]c2ccc(Cl)cc12`, the Potency was 0.731 µM (active).
In the case of `C=CCn1c(SC2CCOC2=O)nc2sc(C)c(C)c2c1=O` (centres undefined), the Potency is reported as “inactive”.
In the case of `ClC(Cl)(Cl)c1nc2ccccc2n2nncc12`, the Potency is reported as 18.4 µM (active).
For `COc1cccc(-c2nnc(SCC(=O)Nc3cc(C)on3)o2)c1`, the Potency was “inactive”.
In the case of `Cc1ccsc1/C=C/C1=NCCCN1C`, the Potency is reported as “inactive”.
For `COc1cc2c(cc1OC)-c1cc(Nc3ccc(N(C)C)cc3)nc(=O)n1CC2`, the Potency was “inactive”.
With `CC[C@@H]1Cc2cc(O)ccc2C2=C1c1ccc(O)cc1C[C@H]2CC` the Potency was 14.6 µM (active).
With `O=C1NC(=O)C(=C2CCCCCC2)S1` the Potency was “inactive”.
In the case of `COc1cc(/C=C/c2ccc3cccc(O)c3n2)cc(Br)c1OC`, the Potency is reported as 20.6 µM (active).
For `O=C(OCC(=O)c1ccc[nH]1)c1ccc(Cl)c(Cl)c1`, the Potency was “inactive”.
With `COc1cccc(N2CCN(C(=O)c3ccc(CS(=O)c4ccccc4C)o3)CC2)c1` (centres undefined) the Potency was 5.8 µM (active).
With `NC(=S)N/N=C/c1ccccc1OC(=O)/C=C/c1ccccc1` the Potency was “inactive”.
With `COc1ccc(S(N)(=O)=O)cc1C(=O)OCCCOC(=O)c1cc(S(N)(=O)=O)ccc1OC` the Potency was “inactive”.
With `CCc1ccc2oc(=O)cc(CN3CCCCC3C)c2c1` (centres undefined) the Potency was “inactive”.
For `O=C(N/N=C/c1ccccc1)c1[nH]c2ccc(Br)cc2c1-c1ccccc1`, the Potency was 0.517 µM (active).
For `COc1cc2c(c(OC)c1OC)-c1ccc(OC)c(=O)cc1[C@@H](NC(C)=O)CC2`, the Potency was 0.206 µM (active).
With `C/C(Cl)=C\Cn1c(O)c(N=NC(N)=S)c2cc(Br)ccc21` the Potency was 14.6 µM (active).
With `COc1ccc(/C=C(\C#N)c2c[nH]c3ccccc23)cc1` the Potency was 14.6 µM (active).
In the case of `CCOc1cc(C(=O)N/N=C/C2CC=CCC2)cc(OCC)c1OCC` (centres undefined), the Potency is reported as “inactive”.
In the case of `COc1ccc(N=N/C(=C\O)C(=O)c2ccco2)cc1`, the Potency is reported as “inactive”.
With `CCC1=Nc2cc(C(=O)NCc3cccnc3)ccc2Sc2ccc(C)cc21` the Potency was 18.4 µM (active).
With `O=C1N/C(=N/N=C/c2ccccc2O)SC1Cc1ccc(F)cc1` (centres undefined) the Potency was 9.2 µM (active).
With `NNC(=O)c1[nH]c2ccc(Cl)cc2c1-c1ccccc1` the Potency was “inactive”.
In the case of `CCOC(=O)c1[nH]c(C)c(C(=O)Nc2cc(Cl)ccc2C)c1C`, the Potency is reported as 7.31 µM (active).
In the case of `Cc1cc2nc(/C=C/c3cccnc3)[nH]c2cc1C`, the Potency is reported as 1.03 µM (active).
For `Cc1cc(NC2CCCCC2)nc2ccccc12`, the Potency was “inactive”.
For `COCCNC(=S)N/N=C(\C)c1ccc(Cl)s1`, the Potency was “inactive”.
For `COc1cccc(/C=N/Nc2nc(Nc3ccccc3)nc(-n3nc(C)cc3C)n2)c1O`, the Potency was 0.92 µM (active).
In the case of `COc1ccc(/C=C/C(=O)Nc2ccc(-n3nncc3-c3ccc(OC)c(OC)c3)cc2)cc1OC`, the Potency is reported as 2.31 µM (active).
For `COc1cc(C2C(C#N)=C(N)Oc3cc4c(cc32)OCO4)cc(OC)c1OC` (centres undefined), the Potency was 0.461 µM (active).
With `OC(C#Cc1ccccn1)c1cccs1` (centres undefined) the Potency was “inactive”.
For `Cc1nn(C)cc1CNC(=O)COc1ccc(Cl)cc1Cl`, the Potency was “inactive”.
In the case of `C/C(=N\NC(=O)C(C)n1nc(C)c([N+](=O)[O-])c1C)c1ccccc1O` (centres undefined), the Potency is reported as “inactive”.
With `C/C(=N\N1C(=O)c2ccccc2NC1c1ccco1)c1ccccc1O` (centres undefined) the Potency was “inactive”.
For `CCOC(=O)c1[nH]c(C)c(C(=O)OCC)c1C`, the Potency was 18.4 µM (active).
For `CCOC(=O)C1=C(O)/C(=C/c2ccc(OCC(=O)O)c(OCC)c2)SC1=Nc1ccccc1`, the Potency was “inactive”.
For `NNC(=O)c1[nH]c2ccc([N+](=O)[O-])cc2c1-c1ccccc1`, the Potency was “inactive”.
For `O=C(CSc1cccc[n+]1[O-])CSc1cccc[n+]1[O-]`, the Potency was “inactive”.
For `CCOc1ccc(S(=O)(=O)Nc2ccc3oc(C)c(C(=O)OCCOC)c3c2)cc1`, the Potency was 8.2 µM (active).
In the case of `CC(C)n1c(SCC(=O)Nc2ccccc2)nc2c1c(=O)n(C)c(=O)n2C`, the Potency is reported as 18.4 µM (active).
With `COc1cc2c(cc1OC)C(c1ccc(OC)c(OC)c1OC)CC(=O)N2` (centres undefined) the Potency was 23.1 µM (active).
With `NC(=S)NN=C1c2ccccc2-c2ccccc21` the Potency was “inactive”.
For `CCc1ccc(CCC(=O)Nc2ncc(Cc3ccccc3Cl)s2)o1`, the Potency was 2.91 µM (active).
With `CC[C@]1(O)CC2CN(CCc3c([nH]c4ccccc34)[C@@](C(=O)OC)(c3cc4c(cc3OC)N(C=O)[C@H]3[C@@](O)(C(=O)OC)[C@H](OC(C)=O)[C@]5(CC)C=CCN6CC[C@]43[C@@H]65)C2)C1` (some centres undefined) the Potency was 0.0517 µM (active).
In the case of `COc1cc2c(cc1OC)-c1cc(Nc3ccccc3C)nc(=O)n1CC2`, the Potency is reported as “inactive”.
With `COc1ccc(CCCC(=O)N/N=C/c2cccc(OC)c2O)cc1C` the Potency was “inactive”.
For `CCC1CCCCN1C(=S)NC(=O)c1cccs1` (centres undefined), the Potency was “inactive”.
For `COCCNC(=S)N/N=C(\C)c1ccc(Cl)c(Cl)c1Cl`, the Potency was “inactive”.
With `CCN(CC)c1ccc(-c2nn3c(-c4n[nH]c5c4CCC5)nnc3s2)cc1` the Potency was 0.651 µM (active).
In the case of `CCONC(=O)Nc1ccccc1[N+](=O)[O-]`, the Potency is reported as “inactive”.
With `C=CCn1c(O)c(N=NC(=S)Nc2ccccc2F)c2cc(S(=O)(=O)N3CCOCC3)ccc21` the Potency was “inactive”.
In the case of `C/C(=N\NC(N)=S)c1cc(-c2ccccc2)c(-c2ccccc2)s1`, the Potency is reported as “inactive”.
In the case of `Cc1ccccc1NC(=S)NCc1ccc2c(c1)cc(C)n2C`, the Potency is reported as 1.46 µM (active).
In the case of `Cc1ccccc1N=Nc1c(C)[nH]n(C(N)=S)c1=O`, the Potency is reported as “inactive”.
For `COc1cc2c(cc1OC)-c1cc(Nc3ccccc3)nc(=O)n1CC2`, the Potency was 18.4 µM (active).
For `CCOc1ccc2nc(NS(=O)(=O)Cc3ccccc3)sc2c1`, the Potency was “inactive”.
In the case of `CCOc1ccc(C2=Nn3c(nnc3-c3ccccc3OC)SC2)cc1`, the Potency is reported as 0.0731 µM (active).
In the case of `COc1ccc(N2C(=O)CS/C2=N\C(=S)Nc2ccccc2)cc1`, the Potency is reported as “inactive”.
For `CC1(C)N=c2ccc([N+](=O)[O-])c(N)c2=[N+]1[O-]`, the Potency was “inactive”.
In the case of `CCOC(=O)C1CCN(S(=O)(=O)c2c(Cl)ccc3nonc23)CC1`, the Potency is reported as 5.8 µM (active).
In the case of `CCOc1ccc(S(=O)(=O)N(CC(=O)NN=C2CCN(C)CC2)c2ccc(C)cc2)cc1`, the Potency is reported as “inactive”.
With `O=C(CSc1ncccc1C(=O)O)c1ccc2ccccc2c1` the Potency was “inactive”.
For `Nc1nc(SCc2nc(-c3ccccc3)no2)[nH]c(=O)c1-c1ccccc1`, the Potency was 20.6 µM (active).
For `O=C(CCCN1C(=O)/C(=C/c2ccccc2OC(F)F)SC1=S)Nc1cccnc1`, the Potency was 7.31 µM (active).
With `Cc1nn(CCC(=O)NNC(=S)Nc2ccccc2)c(C)c1Br` the Potency was “inactive”.
With `COc1ccc(NS(=O)(=O)c2cc(NC(=O)CNC(=O)c3cccc(OC)c3)ccc2C)cc1` the Potency was “inactive”.
In the case of `COc1ccc(N2CC(C(=O)N3CCC(c4nc5ccccc5[nH]4)CC3)CC2=O)cc1` (centres undefined), the Potency is reported as “inactive”.
For `CCOC(=O)c1ccc(-c2c(-c3cc(OC)c(OC)c(OC)c3)noc2C)cc1F`, the Potency was 8.2 µM (active).
With `COc1cc(-c2noc(C)c2-c2ccc3[nH]ccc3c2)cc(OC)c1OC` the Potency was 14.6 µM (active).
With `CCOCCOC(=O)c1[nH]c2c(c1C)C(=O)CC(c1ccccc1)C2` (centres undefined) the Potency was 1.64 µM (active).
With `CN(C)c1ccc(C(=O)c2ccc(N(C)C)c3ccccc23)cc1` the Potency was 0.291 µM (active).
For `CC1CCC2C(=O)N(c3ccc(C(=O)Oc4cccc5cccnc45)cc3)C(=O)C2C1` (centres undefined), the Potency was “inactive”.
For `CC/C(=N/Nc1ccc(Cl)cc1)c1cnnc(SC)n1`, the Potency was “inactive”.
In the case of `Cc1ccc(Nc2nc(-c3c(C)nc4ncccn34)cs2)cc1`, the Potency is reported as 4.11 µM (active).
With `Cc1ccc(S(=O)(=O)Nc2cccc(-c3ccc4nncn4n3)c2)cc1` the Potency was 16.4 µM (active).
With `CC1=NN(C(N)=S)C(=O)C1N=Nc1ccc(F)cc1` (centres undefined) the Potency was “inactive”.
For `S=c1[nH]cnc2sc(-c3ccccc3)cc12`, the Potency was “inactive”.
With `COC(=O)c1ccc(CNC(=O)Cn2cnc3c(NCc4ccccc4)ncnc32)cc1` the Potency was “inactive”.
In the case of `CC1=Nc2cc(C(=O)NC3CCCCC3)ccc2Sc2ccc(Cl)cc21`, the Potency is reported as 2.31 µM (active).
With `N#Cc1ccc(-c2cccs2)nc1SCc1cccnc1` the Potency was 16.4 µM (active).
With `Nc1ncnc2c1ncn2[C@@H]1O[C@H](CNC(=O)[C@@H]2CCCN2S(=O)(=O)c2ccc(F)cc2)[C@@H](O)[C@H]1O` the Potency was “inactive”.
In the case of `COc1cc(/C=C/c2ccc3cccc(O)c3n2)cc(OC)c1OC`, the Potency is reported as 18.4 µM (active).
In the case of `COc1ccc(OC)c(C2C3=C(COC3=O)Nc3cc4c(cc32)OCO4)c1` (centres undefined), the Potency is reported as 0.366 µM (active).
For `CCOc1ccc(NCc2ccccc2OCc2cccc(F)c2)cc1`, the Potency was “inactive”.
In the case of `Cc1ccc(/C=N/NC(=O)c2cc(-c3cccnc3)nc3ccccc23)cc1`, the Potency is reported as 2.31 µM (active).
For `Cc1ccc(N2C(=O)c3cccc4c(N)ccc(c34)C2=O)c2cccnc12`, the Potency was 0.461 µM (active).
In the case of `CC(O)c1cccc(-c2ccc(CN3C[C@]4(CO)O[C@@H](CO)C[C@@H]4S3(=O)=O)cc2)c1` (some centres undefined), the Potency is reported as “inactive”.
For `O=C(Nc1nc2ccc(F)cc2s1)c1ccccn1`, the Potency was 1.46 µM (active).
For `Cc1ccc(C(=O)Nc2ncc(Cc3ccc(SC(F)F)cc3)s2)cc1`, the Potency was 1.3 µM (active).
With `Cc1cc(C)c2nc(SCC(=O)N3CC(=O)Nc4ccccc43)c(C#N)cc2c1` the Potency was 3.66 µM (active).
For `CCOCCOC(=O)c1[nH]c2c(c1C)C(=O)CC(c1cccs1)C2` (centres undefined), the Potency was 2.59 µM (active).
With `Cc1ccc(S(=O)(=O)Cc2ccc(C(=O)N3CCN(c4cccc(C)c4C)CC3)o2)cc1` the Potency was 5.17 µM (active) and 20.6 µM (active).
For `Cc1nn(CCC(=O)NNC(=S)NCC(C)C)c(C)c1Br`, the Potency was “inactive”.
In the case of `CC(C)N1C(=O)/C(=C/c2nc3ccccc3c(=O)n2-c2ccccc2)c2ccccc21`, the Potency is reported as 18.4 µM (active).
In the case of `COc1cc(OC)c2c(c1)OC(=O)CC2c1cc(OC)c(OC)c(OC)c1` (centres undefined), the Potency is reported as “inactive”.
For `O=S1(=O)C=C(Sc2nc3cc(Cl)ccc3o2)c2ccccc21`, the Potency was 16.4 µM (active).
In the case of `CCn1c(=O)c([N+](=O)[O-])c(Cl)c2ccccc21`, the Potency is reported as 6.51 µM (active).
With `S=c1c2c(nc3nc[nH]n13)CCC2` the Potency was “inactive”.
With `CCOC(=O)COc1cccc2c(=O)n(CC(=O)NCc3ccccc3)ccc12` the Potency was “inactive”.
For `C=CCn1c(SCC(=O)Nc2cccc(S(N)(=O)=O)c2)nc2sc(C)c(C)c2c1=O`, the Potency was 5.17 µM (active).
In the case of `CCCCn1c(-c2csc(C(C)C)c2)n[nH]c1=S`, the Potency is reported as “inactive”.
With `Oc1ccccc1N=Nc1ccccc1O` the Potency was “inactive”.
